# Results: PubChem BioAssay (Tox21)
# Unmarked numbers belong to inactive results. Inconclusive results are not listed. A call without a number means that no potency is given here. Activity calls are given as the source filed them. Unless noted, the call rests on the fitted dose curve; in most records, active means well fitted curve in the direction sought with a large enough effect in the repeat runs; inconclusive means weak or mixed curves; inactive means no such curve, though single readings can be large; an effect the other way counts as inactive or inconclusive.
# How the values were obtained:
# [1] = biological target: Thyrotropin receptor (Homo sapiens) (UniProt P16473); assay: qHTS assay to identify small molecule agonists of the thyroid stimulating hormone receptor (TSHR) signaling pathway (AID 1224843; calls by dose curve; further: nearly all actives have a fitted effect of over 45% in size; further: potency means the concentration at half of the fitted maximal effect)
# Outline: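 Compounds are titrated over 15 concentrations, in triplicate, onto TSHR-HEK293 cells seeded at 800/well. Plates sit 30 min at room temperature before cAMP-d2 and anti-cAMP cryptate are added; signal is read after a further hour.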
# [2] = qHTS assay to identify small molecule agonists of the hypoxia (HIF-1) signaling pathway - cell viability counter screen (AID 1224844; calls by dose curve; further: nearly all actives have a fitted effect of over 50% in size)
# Outline: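 Same wells as the HIF-1 reporter screen; ME-180 cells carrying HRE-bla, 17 hr treatment at 37C; CellTiter-Glo luminescence read after 30 min at room temperature.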
# [3] = qHTS assay to identify small molecule agonists of H2AX (AID 1224845; active means well fitted activation curve with a large enough effect in the signal ratio in the repeat runs, not every such curve was filed as active; the % refers to the signal ratio)
# Outline: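 Wild-type CHO-K1 cells plated overnight, then exposed 3 hr at 37C to compounds at 15 concentrations (0.76% DMSO). Lysed, then HTRF anti-pH2AX(S139)-cryptate/anti-H2AX-d2 detection after 24 hr at room temperature; emissions 665 and 620 nm.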
# [4] = qHTS assay to identify small molecule agonists of the hypoxia (HIF-1) signaling pathway (AID 1224846; active means well fitted activation curve with a large enough effect in the signal ratio in the repeat runs, not every such curve was filed as active; the % refers to the signal ratio)
# Outline: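 In ME-180 cells bearing an HRE-bla construct, 17 h treatment with DMSO-dissolved compounds at 37C was followed by CCF4-AM loading to quantify reporter induction.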
# [5] = qHTS assay to identify small molecule agonists of H2AX - cell viability counter screen (AID 1224847; calls by dose curve; further: nearly all actives have a fitted effect of over 30% in size; further: potency means the concentration at half of the fitted maximal effect)
# Outline: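 Cytotoxicity counter screen in wild-type CHO-K1 cells: a 3 hr compound treatment at 37C across 15 concentrations, followed by CellTiter-Glo luminescence to gauge viable cells.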
# [6] = qHTS assay to identify small molecule antagonists of the estrogen related receptor (ERR) signaling pathway from Tox21 library (AID 1224848); further: nearly all actives have a fitted effect of over 50% in size; further: potency means the concentration at half of the fitted maximal effect
# Outline: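 First, 2,000 ERR cells per well were plated and held 6 h at 37 C/5% CO2. Next, compounds in DMSO were pinned in and left 18 h at 37 C. Finally, ONE-Glo was added and luminescence read after 30 min at room temperature.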
# [7] = qHTS assay to identify small molecule agonists of the estrogen related receptor (ERR) signaling pathway from Tox21 library (AID 1224849; calls by dose curve; further: nearly all actives have a fitted effect of over 15% in size); conditions: ERR reporter cell line, ONE-Glo luciferase, 18 h; at 92.4 µM (top of the series) unless noted
# Outline: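 Reporter cells (ERR, NTP source) treated with Tox21 10K compounds 18 h, 37 C. Readout: ONE-Glo luminescence, 30 min RT.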
# [8] = qHTS RealTime-Glo MT Cell Viability Assay in HepG2 cells - 24 hour (AID 1224867); further: nearly all actives have a fitted effect of over 50% in size
# Outline: (§1)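 Cells + NanoLuc/prosubstrate dispensed (600 cells/well) → 5 h at 37 C/5% CO2 → compounds in DMSO transferred → 40 h incubation at 37 C, luminescence read at 0, 8, 16, 24, 32, 40 h.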
# [9] = A CellTox Green Cytotoxicity Assay to monitor cytotoxicity in HEK293 cells - 0 hour (AID 1224869); further: nearly all actives have a fitted effect of over 50% in size; further: potency means the concentration at half of the fitted maximal effect
# Outline: (§2)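 Homogeneous no-lysis format: HEK293 cell suspension mixed with CellTox Green reagent, seeded, incubated 5 h at 37 C/5% CO2, then dosed by pintool with compound in DMSO.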
# [10] = A CellTox Green Cytotoxicity Assay to monitor cytotoxicity in HEK293 cells - 40 hour (AID 1224871); further: nearly all actives have a fitted effect of over 45% in size; further: potency means the concentration at half of the fitted maximal effect
# Outline: as §2
# [11] = qHTS RealTime-Glo MT Cell Viability Assay in HepG2 cells - 8 hour (AID 1224873); further: nearly all actives have a fitted effect of over 55% in size
# Outline: (§3)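 HepG2 cells mixed with RealTime-Glo MT reagents (NanoLuc plus cell-permeant prosubstrate) were seeded at 600 cells/well, incubated 5 h at 37 C/5% CO2, then pinned with compounds in DMSO; nonlytic luminescence tracked viability during 40 h treatment.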
# [12] = A CellTox Green Cytotoxicity Assay to monitor cytotoxicity in HEK293 cells - 24 hour (AID 1224875); further: nearly all actives have a fitted effect of over 45% in size; further: potency means the concentration at half of the fitted maximal effect
# Outline: as §2
# [13] = A CellTox Green Cytotoxicity Assay to monitor cytotoxicity in HepG2 cells - 16 hour (AID 1224876); further: nearly all actives have a fitted effect of over 45% in size; further: potency means the concentration at half of the fitted maximal effect
# Outline: (§4)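 Fluorescent DNA-binding dye, 600 HepG2 cells/well, 5 h preincubation then compound in DMSO; same plates read at 0–40 h, 37 C.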
# [14] = qHTS RealTime-Glo MT Cell Viability Assay in HepG2 cells - 32 hour (AID 1224877); further: nearly all actives have a fitted effect of over 55% in size
# Outline: as §1
# [15] = A CellTox Green Cytotoxicity Assay to monitor cytotoxicity in HepG2 cells - 24 hour (AID 1224878); further: nearly all actives have a fitted effect of over 45% in size; further: potency means the concentration at half of the fitted maximal effect
# Outline: as §4
# [16] = A CellTox Green Cytotoxicity Assay to monitor cytotoxicity in HepG2 cells - 40 hour (AID 1224879); further: nearly all actives have a fitted effect of over 40% in size; further: potency means the concentration at half of the fitted maximal effect
# Outline: as §4
# [17] = qHTS RealTime-Glo MT Cell Viability Assay in HEK293 cells - 32 hour (AID 1224868); further: nearly all actives have a fitted effect of over 50% in size; further: potency means the concentration at half of the fitted maximal effect
# Outline: (§5)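 Tox21 10K qHTS, HEK293, 600 cells/well, RealTime-Glo reagent co-dispensed with cells; 5 h preincubation, compound by pintool, 37 C, luminescence at 0–40 h.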
# [18] = qHTS RealTime-Glo MT Cell Viability Assay in HEK293 cells - 16 hour (AID 1224872); further: nearly all actives have a fitted effect of over 50% in size; further: potency means the concentration at half of the fitted maximal effect
# Outline: as §5
# [19] = qHTS RealTime-Glo MT Cell Viability Assay in HEK293 cells - 40 hour (AID 1224874); conditions: RealTime-Glo luminescence; max response: hits give low values; further: nearly all actives have a fitted effect of over 50% in size; further: potency means the concentration at half of the fitted maximal effect
# Outline: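 Measured as luminescence from the same continuously cultured HEK293 wells at successive time points (0, 8, 16, 24, 32, 40 h) after compound addition. Reagent present from seeding; dosing at 5 h; incubation 37 C.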
# [20] = qHTS RealTime-Glo MT Cell Viability Assay in HepG2 cells - 40 hour (AID 1224870); further: nearly all actives have a fitted effect of over 50% in size
# Outline: as §3
# Sequence of Thyrotropin receptor (Homo sapiens) (P16473 whole entry, looked up): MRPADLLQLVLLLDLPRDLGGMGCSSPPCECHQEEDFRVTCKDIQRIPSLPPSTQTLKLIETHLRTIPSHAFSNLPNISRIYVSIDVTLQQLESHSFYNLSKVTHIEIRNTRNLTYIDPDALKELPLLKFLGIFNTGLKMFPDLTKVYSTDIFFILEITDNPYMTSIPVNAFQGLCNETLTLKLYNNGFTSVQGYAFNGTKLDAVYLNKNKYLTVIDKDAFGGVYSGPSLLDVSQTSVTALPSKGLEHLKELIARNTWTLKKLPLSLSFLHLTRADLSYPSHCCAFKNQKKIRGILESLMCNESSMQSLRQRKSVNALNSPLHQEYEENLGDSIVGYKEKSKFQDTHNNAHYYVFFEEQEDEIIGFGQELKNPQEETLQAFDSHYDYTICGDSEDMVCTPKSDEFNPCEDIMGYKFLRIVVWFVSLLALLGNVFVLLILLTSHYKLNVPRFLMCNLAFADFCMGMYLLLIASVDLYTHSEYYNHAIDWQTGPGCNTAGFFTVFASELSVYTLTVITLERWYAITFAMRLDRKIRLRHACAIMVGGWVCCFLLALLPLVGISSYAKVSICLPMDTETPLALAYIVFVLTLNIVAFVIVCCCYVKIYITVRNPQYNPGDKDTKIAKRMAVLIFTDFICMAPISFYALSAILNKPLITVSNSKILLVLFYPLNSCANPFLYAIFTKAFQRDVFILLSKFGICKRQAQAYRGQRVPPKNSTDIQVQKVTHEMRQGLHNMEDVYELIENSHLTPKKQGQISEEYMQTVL
structure (smiles),measurement,setting,value
N#Cc1cc(I)c(O)c(I)c1,Potency,[1],inactive
same,Potency,[2],inactive
same,Potency,[3],inactive
same,outcome,[4],inactive
same,Potency,[5],28.4 µM (active)
same,Potency,[6],24.3 µM (active)
same,"activity change, positive = activation",[7],-66.8%
same,Potency,[8],inactive
same,Potency,[9],inactive
same,Potency,[10],inactive
same,Potency,[11],inactive
same,Potency,[12],inactive
same,Potency,[13],inactive
same,Potency,[14],inactive
same,Potency,[15],inactive
same,Potency,[16],inactive
Clc1ccc(C2(Cn3cncn3)CC(Br)CO2)c(Cl)c1 (centres undefined),Potency,[1],inactive
same,Potency,[2],inactive
same,Potency,[3],inactive
same,outcome,[4],inactive
same,Potency,[5],112 µM (active)
same,Potency,[6],15.3 µM (active)
same,"activity change, positive = activation",[7],-55.5%
same,Potency,[8],inactive
same,Potency,[17],27.4 µM (active)
same,Potency,[9],inactive
same,Potency,[10],inactive
same,Potency,[18],24.4 µM (active)
same,Potency,[11],inactive
same,Potency,[19],21.7 µM (active)
same,Potency,[13],inactive
same,Potency,[14],inactive
same,Potency,[16],38.7 µM (active)
CC(C)(Cl)[N+](=O)[O-],Potency,[1],inactive
same,Potency,[2],inactive
same,Potency,[3],inactive
same,outcome,[4],inactive
same,Potency,[5],inactive
same,"activity change, positive = activation",[7],-29.2%
same,Potency,[8],inactive
same,Potency,[17],inactive
same,Potency,[9],inactive
same,Potency,[20],inactive
same,Potency,[10],inactive
same,Potency,[18],inactive
same,Potency,[11],inactive
same,max response,[19],2.49%
same,Potency,[12],inactive
same,Potency,[13],inactive
same,Potency,[15],inactive
same,Potency,[16],inactive
C=CC(=O)OC(C)(C)C,Potency,[1],inactive
same,Potency,[2],inactive
same,Potency,[3],inactive
same,outcome,[4],inactive
same,Potency,[5],inactive
same,Potency,[8],inactive
same,Potency,[17],inactive
same,Potency,[9],inactive
same,Potency,[20],inactive
same,Potency,[10],inactive
same,Potency,[18],inactive
same,Potency,[11],inactive
same,max response,[19],13.5%
same,Potency,[12],inactive
same,Potency,[13],inactive
same,Potency,[15],inactive
same,Potency,[16],inactive
COc1nn(C(=O)NS(=O)(=O)c2ccccc2OC(F)(F)F)c(=O)n1C,Potency,[1],inactive
same,Potency,[2],inactive
same,Potency,[3],inactive
same,outcome,[4],inactive
same,Potency,[5],inactive
same,Potency,[6],inactive
same,"activity change, positive = activation",[7],1.4%
same,Potency,[8],inactive
same,Potency,[17],inactive
same,Potency,[9],31.7 µM (active)
same,Potency,[20],inactive
same,Potency,[10],20 µM (active)
same,Potency,[18],inactive
same,Potency,[11],inactive
same,max response,[19],12.6%
same,Potency,[12],22.4 µM (active)
same,Potency,[13],35.5 µM (active)
same,Potency,[14],inactive
same,Potency,[15],39.9 µM (active)
same,Potency,[16],39.9 µM (active)
O=[N+]([O-])c1ccccc1CCl,Potency,[1],inactive
same,Potency,[2],inactive
same,Potency,[3],inactive
same,outcome,[4],inactive
same,Potency,[5],inactive
same,Potency,[8],inactive
same,Potency,[17],inactive
same,Potency,[9],inactive
same,Potency,[20],inactive
same,Potency,[10],inactive
same,Potency,[18],inactive
same,Potency,[11],inactive
same,max response,[19],8.2%
same,Potency,[12],inactive
same,Potency,[13],inactive
same,Potency,[14],inactive
same,Potency,[15],inactive
same,Potency,[16],inactive
Cc1cc(=O)[nH]o1,Potency,[1],inactive
same,Potency,[2],inactive
same,Potency,[3],inactive
same,outcome,[4],inactive
same,Potency,[5],inactive
same,Potency,[8],inactive
same,Potency,[17],inactive
same,Potency,[9],inactive
same,Potency,[20],inactive
same,Potency,[10],inactive
same,Potency,[18],inactive
same,Potency,[11],inactive
same,max response,[19],2.1%
same,Potency,[12],inactive
same,Potency,[13],inactive
same,Potency,[14],inactive
same,Potency,[15],inactive
ClCC(Br)CBr (centres undefined),Potency,[1],inactive
same,Potency,[2],inactive
same,Potency,[3],inactive
same,outcome,[4],inactive
same,Potency,[5],inactive
same,Potency,[8],inactive
same,Potency,[17],inactive
same,Potency,[9],inactive
same,Potency,[20],inactive
same,Potency,[10],inactive
same,Potency,[18],inactive
same,Potency,[11],inactive
same,max response,[19],14.6%
same,Potency,[12],inactive
same,Potency,[13],inactive
same,Potency,[14],inactive
same,Potency,[15],inactive
same,Potency,[16],inactive
CC1C(=O)C[C@]2(C(C)C)C[C@H]12 (some centres undefined),Potency,[1],inactive
same,Potency,[2],inactive
same,Potency,[3],inactive
same,outcome,[4],inactive
same,Potency,[5],inactive
same,Potency,[8],inactive
same,Potency,[17],inactive
same,Potency,[9],inactive
same,Potency,[20],inactive
same,Potency,[10],inactive
same,Potency,[18],inactive
same,Potency,[11],inactive
same,max response,[19],9.37%
same,Potency,[12],inactive
same,Potency,[13],inactive
same,Potency,[15],inactive
same,Potency,[16],inactive
N#Cc1ccc(Cl)cc1,Potency,[1],inactive
same,Potency,[2],inactive
same,Potency,[3],inactive
same,outcome,[4],inactive
same,Potency,[5],inactive
same,Potency,[6],inactive
same,"activity change, positive = activation",[7],0.802%
same,Potency,[8],inactive
same,Potency,[17],inactive
same,Potency,[9],inactive
same,Potency,[20],inactive
same,Potency,[10],inactive
same,Potency,[18],inactive
same,Potency,[11],inactive
same,max response,[19],2.27%
same,Potency,[12],inactive
same,Potency,[13],inactive
same,Potency,[14],inactive
same,Potency,[15],inactive
C=CC(=O)NCNC(=O)C=C,Potency,[1],inactive
same,Potency,[2],inactive
same,Potency,[3],inactive
same,outcome,[4],inactive
same,Potency,[5],inactive
same,Potency,[6],inactive
same,"activity change, positive = activation",[7],36.6% (active)
same,Potency,[8],inactive
same,Potency,[17],inactive
same,Potency,[9],inactive
same,Potency,[20],inactive
same,Potency,[10],inactive
same,Potency,[18],inactive
same,Potency,[11],inactive
same,Potency,[12],inactive
same,Potency,[13],inactive
same,Potency,[14],inactive
same,Potency,[15],inactive
Clc1cc(Cl)c(Cl)c(Cl)c1,Potency,[1],inactive
same,Potency,[2],inactive
same,Potency,[3],inactive
same,outcome,[4],inactive
same,Potency,[5],inactive
same,Potency,[8],inactive
same,Potency,[17],inactive
same,Potency,[9],inactive
same,Potency,[20],inactive
same,Potency,[10],inactive
same,Potency,[18],inactive
same,Potency,[11],inactive
same,max response,[19],-4.38%
same,Potency,[12],inactive
same,Potency,[13],inactive
same,Potency,[15],inactive
same,Potency,[16],inactive
O=[Se]=O,Potency,[1],inactive
same,Potency,[2],inactive
same,Potency,[3],inactive
same,outcome,[4],inactive
same,Potency,[5],inactive
same,Potency,[6],30.4 µM (active)
same,"activity change, positive = activation",[7],-51.4% [at 42.5 µM]
same,Potency,[8],inactive
same,Potency,[17],17.3 µM (active)
same,Potency,[9],inactive
same,Potency,[10],24.4 µM (active)
same,Potency,[18],inactive
same,Potency,[11],inactive
same,Potency,[19],17.3 µM (active)
same,Potency,[12],inactive
same,Potency,[13],inactive
same,Potency,[15],inactive
same,Potency,[16],19.4 µM (active)
CCc1ccc(C(=O)NN(C(=O)c2cc(C)cc(C)c2)C(C)(C)C)cc1,Potency,[1],15.4 µM (active)
same,Potency,[2],inactive
same,Potency,[3],inactive
same,outcome,[4],inactive
same,Potency,[5],inactive
same,Potency,[6],30.6 µM (active)
same,"activity change, positive = activation",[7],-56.4%
same,Potency,[8],inactive
same,Potency,[17],inactive
same,Potency,[9],inactive
same,Potency,[20],inactive
same,Potency,[10],inactive
same,Potency,[18],inactive
same,Potency,[11],inactive
same,max response,[19],-11.5%
same,Potency,[12],inactive
same,Potency,[13],inactive
same,Potency,[15],inactive
same,Potency,[16],inactive
